# Assay outcomes from PubChem BioAssay.
# IL1B secr inh – blocks inflammasome-driven IL-1 beta release. activity change, % at 57.5 µM. AID 743279. THP-1 LPS/ATP IL-1B secretion, AlphaLISA, 16 h; hits give low values. 360,000 tested, 4.7% active; in the data active = activity change below about -50%; inconclusive = mostly about -30% to -49%
#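 THP-1 cells pretreated 1 hr with compounds (up to 57.5 uM final), then stimulated with LPS (250 ng/mL final) plus ATP (1.25 mM final); secreted IL-1B measured by AlphaLISA after 16 hr, decreased signal indicating inhibition.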
# Gal4-VP16 FLuc – counter-screen for ROR gamma inhibitors: Gal4-VP16 reporter | Drosophila S2 Gal4-VP16 UAS-luciferase, luminescence, 20 h | Potency, µM (top dose mostly 53.6 µM), for the others: top-dose activity, negative = inhibition, usual class: inhibitors | 310,000 tested, 3.5% active;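 note: Gal4-VP16 expression switched on by copper sulfate through the metallothionein promoter; potency is the fitted concentration of half-maximal effect; nearly all actives have a fitted effect of over 50% in size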
# RORg inh – inhibitors of mouse ROR gamma transcriptional activity | P51450 | Drosophila S2 Gal4-RORgamma UAS-luciferase reporter, 20 h | Potency, µM (doses to about 53.6 µM), inactives show top-dose activity change, negative = inhibition, actives largely listed as inhibitors | 310,000 tested, 5.4% active | AID 2551; note: potency is the fitted concentration of half-maximal effect; nearly all actives have a fitted effect of over 60% in size
# Target sequence (P51450 whole entry, looked up, the tested form may be a part): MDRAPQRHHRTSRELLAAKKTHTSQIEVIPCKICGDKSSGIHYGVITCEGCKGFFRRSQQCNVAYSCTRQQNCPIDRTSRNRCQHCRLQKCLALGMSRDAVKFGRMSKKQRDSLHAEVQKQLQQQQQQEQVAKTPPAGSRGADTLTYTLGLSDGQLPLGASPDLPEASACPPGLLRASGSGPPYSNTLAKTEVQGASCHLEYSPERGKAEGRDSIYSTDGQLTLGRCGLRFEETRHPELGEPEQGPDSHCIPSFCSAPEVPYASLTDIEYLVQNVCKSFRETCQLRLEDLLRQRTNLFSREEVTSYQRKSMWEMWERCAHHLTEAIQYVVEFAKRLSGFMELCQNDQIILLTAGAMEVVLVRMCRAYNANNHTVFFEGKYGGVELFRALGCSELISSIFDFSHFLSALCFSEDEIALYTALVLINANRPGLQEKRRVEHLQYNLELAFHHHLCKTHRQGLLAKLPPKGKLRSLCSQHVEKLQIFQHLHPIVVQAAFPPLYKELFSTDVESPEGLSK
#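 Using a luciferase readout, inhibitors were identified by reduced reporter activity in Drosophila cells coexpressing a copper-inducible Gal4–ROR gamma fusion and UAS-driven Photinus luciferase, incubated 20 hr after 700 uM copper sulfate.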
# ELG1 repair inh – ELG1-dependent DNA repair inhibition; 330,000 tested, 2.3% active; Potency, µM (series often up to 46.1 µM), for inactives: at the highest dose activity change, negative = inhibition, most hits filed as inhibitors; AID 504467; HEK293T ELG1-luciferase reporter, luminescence, 16 h; DNA damage induced by 5-fluorouridine; note: potency is the fitted concentration of half-maximal effect; nearly all actives have a fitted effect of over 55% in size
#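 Quantitative HTS, concentration-response format. 2,000 cells/well co-treated with 5-fluorouridine and compound, 16 hr in 5% CO2 at 37 °C; ONE-Glo luminescence read after 30 min.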
# TDP1 cell noCPT – qHTS for Inhibitors of human tyrosyl-DNA phosphodiesterase 1 (TDP1): qHTS in cells in absence of CPT; DT40 Tdp1-/- hTDP1 cells, no CPT, ATP luminescence, 48 h; Potency, µM (series often up to 46.2 µM), for inactives: top-dose activity change, negative = growth inhibition, usual class: inhibitors; 420,000 tested, 15% active; note: potency is the fitted concentration of half-maximal effect; nearly all actives have a fitted effect of over 55% in size
#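 Camptothecin absent (DMSO only). Human TDP1-complemented DT40 knockout cells, 400 cells/well, 37 °C for minimum 48 hr; ATP measured via CellTiter-Glo, 30 min dark incubation, luminescence.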
# TDP1 cell CPT – growth inhibition of DT40 Tdp1-/-;hTDP1 cells with camptothecin (screen for TDP1 inhibitors) | chicken DT40 Tdp1-/-;hTDP1 cells + 20 nM CPT, ATP luminescence, 48 h | Potency, µM (highest dose often 46.2 µM), inactives show at the highest dose activity change, negative = growth inhibition, usual class: inhibitors | 420,000 tested, 12% active | AID 686979; note: potency is the fitted concentration of half-maximal effect; nearly all actives have a fitted effect of over 55% in size
#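 Chicken DT40 Tdp1-/- cells complemented with human TDP1, 400 cells/well, exposed to compounds plus 20 nM camptothecin for at least 48 h at 37 C; viability read as ATP content by CellTiter-Glo luminescence.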
# Active calls of the source: *; ? = inconclusive; / = no result given; [ ] = remark or other dose. Compounds with a hit are over-represented: about 21% of the library has one in this group of screens. Unless noted, calls come from the whole dose curve; as a rule, active = well fitted curve in the direction sought with a large enough effect; inconclusive = small, poorly fitted or top-dose-only effect, or another doubt; inactive = no such curve, though single readings can be large; an effect the other way counts as inactive or inconclusive. % is set by controls: 0 for no effect and ±100 for the full control effect.
SMILES,IL1B secr inh,Gal4-VP16 FLuc,RORg inh,ELG1 repair inh,TDP1 cell noCPT,TDP1 cell CPT
Cc1ccc(S(=O)(=O)N(C)C)cc1NC(=O)c1cc(C(C)(C)C)nn1Cc1ccccc1,-11,6%,58%,?,?,23µM*
CC(=O)Cc1cc2cc([N+](=O)[O-])ccc2oc1=O,6,-3%,-5%,0%,-6%,8%
Cc1ccc(C)c(N2CCN(CCCNC(=O)Cn3ncc4c([nH]c5ccccc54)c3=O)CC2)c1,/,/,/,/,21µM*,15µM*
COc1ccc(S(=O)(=O)N2CCOCC2)cc1C(=O)N(C)CCOc1ccc(Cl)cc1,3,/,/,?,16µM*,?
CCNC(=S)Nc1cccc([N+](=O)[O-])c1,/,-1%,-1%,13%,/,/
O=c1ccn([C@@H]2O[C@H](CNCc3cccn3-c3ccncc3)[C@@H](O)[C@H]2O)c(=O)[nH]1,0,/,/,/,-20%,?
Cc1ccc(NC2=C(Cl)C(=O)OC2OC(=O)c2ccco2)c(C)c1 (centres undefined),0,/,/,/,-45%,?
CC1Cc2ccccc2N1S(=O)(=O)c1cnc(Cl)c(Br)c1 (centres undefined),-70*,-7%,-1%,-2%,?,?
COc1ccc(CC(=O)Nc2ccc3nc(N4CCCCC4)cc(C)c3c2)cc1,/,/,/,/,?,23µM*
CCC[C@H]1COCCS(=O)(=O)N1Cc1ccc(F)cc1,/,/,/,/,-15%,-12%
CCN(CC)S(=O)(=O)c1ccc(NC(=O)c2ccc(Cl)nc2)cc1,14,-12%,20%,?,23µM*,?
COc1ccc(C(C)(O)c2nc(-c3ccc4ccccc4c3)cs2)cc1 (centres undefined),6,/,/,/,?,?
Cn1cc(S(=O)(=O)N2CCCCCC2)cc1C(=O)Nc1ccc(Cl)c(C(F)(F)F)c1,/,/,/,/,-26%,0%
CCCCCc1c(-c2ccc(OC)cc2)ncn1CCc1ccccc1OC,-94*,/,/,/,15µM*,13µM*
CCOC(=O)c1c(S(=O)(=O)N2CCC(C(=O)NCc3cccc(C)c3)CC2)c(C)n(C)c1C,/,/,/,/,-14%,0%
Cc1noc(C)c1S(=O)(=O)NCCc1csc2nc(-c3ccc(Cl)cc3)nn12,/,/,/,/,12µM*,23µM*
Cc1ccccc1Cc1c(C)nc2c(C(=O)NCc3ccc4c(c3)OCO4)cnn2c1C,0,-11%,-9%,-10%,?,18µM*
O=C(CC1SC2=NCCN2C1=O)Nc1ccc(Br)cc1 (centres undefined),-1,-3%,59%,5%,-2%,-2%
O=C(NCC(c1ccco1)N1CCN(c2ccccc2F)CC1)C(=O)NC1CCCC1 (centres undefined),6,/,/,-27%,9.2µM*,?
COc1ccc(Nc2cc(C)nc3ncnn23)c(OC)c1,29,14%,-45%,?,0%,-1%
COc1ccccc1CNCCSc1nnnn1C,/,/,/,/,-14%,3%
COc1cccc(CNn2c(-c3cccc(C)c3)nc3ccccc3c2=O)c1,-71*,13%,-19%,21µM*,18µM*,?
CC(C)n1ncc2c(C(=O)NCCc3ccc(F)cc3)cc(C3CC3)nc21,?,/,/,-15%,23µM*,?
